# Source: the supplement of paper PMC6555819
# Columns and labels:
# Experiment in all cases: PBM binding z-score (relative to random genomic background probes); higher = stronger binding; sequences stand for … in GC…GCGATTGACAGCGTAGAATGAAGG
# [1] = tested on: RARb homodimer (NR concentration 270 nM)
# Procedure, shortened: (§1)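 Custom Agilent 4×180K protein-binding microarrays carried double-stranded probes, each with a 34-nt variable region. These regions held direct-repeat seeds, single-nucleotide variants, half-site ablations and random human genomic background sequences. Ligand-free nuclear receptor dimers were incubated on the arrays for 1 h, antibodies against each partner (one per run) detected binding, and scanned fluorescence was regression-normalized. Binding z-scores take the random background probes as reference.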
# [2] = tested on: RARg:RXRa (NR concentration 270 nM, RXRa partner concentration 90 nM)
# Procedure, shortened: as §1
# [3] = tested on: RARg homodimer (NR concentration 270 nM)
# Procedure, shortened: as §1
# [4] = tested on: RXRa DBDmut IVT, anti-RXR (DBD mutation: RXRa K156A/R161A, NR concentration 90 nM)
# Procedure, shortened: as §1
# [5] = tested on: RXRa homodimer (NR concentration 180 nM)
# Procedure, shortened: as §1
# [6] = tested on: THRa:RXRa (NR concentration 90 nM, RXRa partner concentration 90 nM)
# Procedure, shortened: as §1
# [7] = tested on: THRa homodimer (NR concentration 90 nM)
# Procedure, shortened: as §1
# [8] = tested on: VDR homodimer (NR concentration 270 nM)
# Procedure, shortened: as §1
Sequence,PBM binding z-score [1],PBM binding z-score [2],PBM binding z-score [3],PBM binding z-score [4],PBM binding z-score [5],PBM binding z-score [6],PBM binding z-score [7],PBM binding z-score [8]
ACTATTATTTGAGACGAGGGCAACCGATAGGTTG,1.51,0.808,0.929,1.03,0.916,1.12,1.07,1.75
TCATATAGGTAGAAGGTGAAAGTCGGTGTGGTAA,1.02,0.662,0.283,2.05,1.18,0.699,0.397,0.453
CGAACTAGGTCAATGACAGGACAGTGAATAGTAA,2.71,4.32,4.46,1.49,2.17,2.62,0.35,0.409
TCTTGTAGATTAATAGAGGTTAAGAAAGTGCGCT,1.51,0.95,0.856,1.23,1.66,1.81,-0.0934,0.699
CGAACTAGGTCTTCCAGGACAGTGAATACATTGA,0.194,0.154,0.415,0.373,-0.0434,1.71,0.787,0.0101
CGTCCAAGGTCATAGGCGGTCAGTGAAGACAGAT,4.09,6.05,6.4,3.89,5.94,4.35,2.21,3.22
TCCTGTAGATCAATAGAGGTTAAGAAAGTGCGCT,1.25,0.701,0.381,1.41,1.19,2.29,-0.00152,0.39
TCATATAGGTAAATGCTAGCTGAAAGTCCGATCT,-0.406,0.14,0.178,1.68,0.565,-0.388,-0.402,0.142
TTACCAAGGTGAAGCTCGTTGATCCCTCTGTAGA,0.199,0.159,-0.0803,-0.864,0.473,1.57,0.166,-0.835
TTACCAAGGTGAGATGAGGTCGTTGATCCAACTC,1.54,1.49,1.26,0.446,1.85,4.77,2,2.31
AGAATGAGGTTAAGATCAGGGGAACAGAATACAT,1.37,2.14,1.59,1.58,2.52,2.8,1.34,0.727
CTCGAAAGGTCGTGCGCAGGTGAGTATACCAAAC,2.93,5.81,3.83,1.76,5.1,3.58,0.11,0.912
CCGACTTGGGCAAGGTTACCATAACGCACAGCCA,0.919,0.796,0.586,0.164,1.05,1.17,0.449,0.117
AATACAGGGTCAATAGGCCAGAGTAGGTACGAAT,3.5,5.29,4.37,2.4,4.89,3.03,0.474,2.13
CGAACGAGGGTATGAGTTGATAGCAAATGCCGAT,-0.208,0.124,0.248,0.658,0.0632,-0.183,-0.485,0.345
GTAGACAGGTGAAACGCAGGTAACTCAGGGTGGC,0.348,0.896,0.286,-0.661,0.743,1.43,-0.349,-0.271
CCAGACAGGTGAGAATGTAACTCAGCCTCGATTA,-0.0133,0.273,0.342,0.0123,0.179,-0.103,-0.12,-0.0924
CTCGAAAGGTCGTGCTCATGTGAGTATACCAAAC,2.68,4.43,3.69,2.15,5.19,2.45,0.174,0.995
CCTATTTGGTCAGGAGGTCACACACCGGATATGA,4.24,5.12,4.67,1.25,5.03,3.54,2.66,2.61
TCTTGTAGATCAACAGGAGGTTTAGAAAGATCGA,-0.821,-0.145,-0.083,0.348,-0.0846,-0.426,-0.597,-0.584
CGTGAAAGTTCAACTAAGGTAACGTAAAGCACGC,4.13,5.55,6.12,4.76,4.3,5.32,1.64,3.71
ACTTACGGGTCAACTAGGTTATAGCACGCGTATA,3.63,5.71,5.16,2.08,5.82,3.52,0.857,2.03
AATACAGGGTCACTAAGCCAGAGTAGGTACGAAT,3.03,5.07,4.83,2.77,5.39,3.33,1.13,2.35
AATCGGAGGACAAAGGTCAGAGCTACGCCAGTGA,4.37,5.79,4.98,0.662,4.98,3.55,0.579,1.36
CAAACTAGGTCAAAGGTTAAAGTCGAGCCAACCA,3.86,7.3,5.26,2.59,8.93,4.29,1.04,1.6
AGAACGAGAGCACGCTGAGTTGATAGCAGAGTAG,-1.13,-0.185,0.0866,-0.192,-0.166,-0.571,-1.24,-0.355
ATCTCTAGGTAAGCAAGTTCAGTGAATGCCGAAC,1.09,0.455,0.778,0.62,0.3,0.771,0.165,2.32
GCTACTAGGTCAACTGATGGTCAGCTAAAGCTCG,3.31,5.27,5.19,1.63,3.06,2.9,0.994,0.21
AGAACGAGGGAAATGAGTTGATAGCACGGGTGGC,-0.754,-0.0436,0.0126,-0.228,-0.0737,-0.188,-0.839,0.141
